# Reference: PubChem BioAssay AID504411 (The Scripps Research Institute Molecular Screening Center, 2011)
# Screen size: about 340,000 compounds; about 200 (0.059%) were called active. No stated cut-off is given here; in the data, active means inhibition above about 34%; inactive means the rest. The entries come from a sample that favours actives as a whole.
# Target: Diacylglycerol lipase-beta (Homo sapiens) (UniProt Q8NCG7)
# Experiment: DAGLB lipase inhibitors, primary screen, biochemical, fluorescence, HTS (AID 504411);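 further: 0% = enzyme with vehicle and 100% = wells lacking enzyme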
# Settings: HEK293T DAGLB membrane lysate, EnzChek fluorogenic substrate; at 5.17 µM; stronger effect = higher value
# Diacylglycerol lipase-beta (Homo sapiens), sequence (Q8NCG7 whole entry, looked up): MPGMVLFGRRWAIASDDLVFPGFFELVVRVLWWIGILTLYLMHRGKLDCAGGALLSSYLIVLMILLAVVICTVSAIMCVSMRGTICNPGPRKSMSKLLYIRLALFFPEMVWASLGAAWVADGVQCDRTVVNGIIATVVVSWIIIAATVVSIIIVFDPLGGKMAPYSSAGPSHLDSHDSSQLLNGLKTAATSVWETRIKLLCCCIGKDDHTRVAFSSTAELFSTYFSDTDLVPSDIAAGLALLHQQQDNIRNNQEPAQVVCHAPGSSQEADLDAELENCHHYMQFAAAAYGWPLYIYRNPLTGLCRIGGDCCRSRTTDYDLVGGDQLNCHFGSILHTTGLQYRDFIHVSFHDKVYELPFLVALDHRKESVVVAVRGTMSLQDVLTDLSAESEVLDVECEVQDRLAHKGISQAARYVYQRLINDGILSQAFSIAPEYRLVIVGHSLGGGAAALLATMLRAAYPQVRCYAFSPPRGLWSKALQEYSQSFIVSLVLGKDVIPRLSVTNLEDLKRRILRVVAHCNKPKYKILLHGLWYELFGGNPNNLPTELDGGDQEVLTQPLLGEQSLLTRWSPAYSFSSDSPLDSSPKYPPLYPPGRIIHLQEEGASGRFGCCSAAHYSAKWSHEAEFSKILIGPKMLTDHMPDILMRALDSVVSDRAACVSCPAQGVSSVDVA
row,Compound,inhibition
1,COc1cc(CCC(=O)N2CCN(c3ccccc3Cl)CC2)cc(OC)c1OC,-2.89% (inactive)
2,CN(c1ccc(OCC(=O)OCC(=O)Nc2cccc([N+](=O)[O-])c2)cc1)S(=O)(=O)c1ccc(F)cc1,-2.67% (inactive)
3,COc1ccc(CCNC(=O)c2ccc(NC(=O)CC3SC(N4CCCCC4)=NC3=O)cc2)cc1OC (configuration not stated),2.1% (inactive)
4,COc1ccc(C(=O)c2c(C)oc3cc([N+](=O)[O-])c(O)c([N+](=O)[O-])c23)cc1,21.1% (inactive)
5,OC(c1ccccc1)c1nccn1Cc1ccccc1 (configuration not stated),0.02% (inactive)
6,O=C(Cn1ncc2c3ccccc3n(Cc3ccccc3)c2c1=O)NCCCN1CCOCC1,-2.32% (inactive)
7,Cc1ccc(S(=O)(=O)N/N=C(\c2ccccc2)C2CC2)cc1,0.32% (inactive)
8,COc1ccccc1NS(=O)(=O)N(C)C,-1.14% (inactive)
9,CCOC(=O)N1CCC(O)(c2cc(C)c(C)cc2C)CC1,-4.76% (inactive)
10,COc1cccc(/C=N/Nc2ccc(S(=O)(=O)Nc3ccccc3C(=O)O)cc2[N+](=O)[O-])c1O,39.5% (active)
11,COc1ccc(CNC(=O)C(=O)N2CCC3(CC2)OCCN3S(=O)(=O)c2ccc(C)cc2)cc1,-1.66% (inactive)
12,COc1ccc(-c2nc(N)sc2C2(O)C(=O)Nc3c(Br)cc(F)cc32)cc1OC (configuration not stated),-0.83% (inactive)
13,CCOc1ccc(C(O)Cn2c(=N)n(CCN3CCCCC3)c3ccccc32)cc1 (configuration not stated),-2.39% (inactive)
14,COc1ccc(NC(=O)C[C@H]2C(=O)N(CCc3ccccc3)C[C@@H]2C)cc1,-3.33% (inactive)
15,O=C(CCc1ccc(O)cc1)NN=Cc1cc(Br)ccc1O,3.63% (inactive)
16,O=c1[nH]c2c(c(=O)n1-c1ccccc1)CCO2,0.85% (inactive)
17,CCc1c(C)sc(NC(=O)OC)c1C(=O)N1CCOCC1,-2.33% (inactive)
18,CC(=O)c1ccc(S(=O)(=O)N2CCC(Oc3ccc(-n4cnnn4)cc3)CC2)cc1,-1.2% (inactive)
19,COC(=O)c1cccc(NS(C)(=O)=O)c1,-0.97% (inactive)

row,Compound,inhibition
1,O=C1N(c2ccc(Cl)cc2)C(c2ccc(Cl)cc2)N2CCCN12 (configuration not stated),-1.46% (inactive)
2,Cc1nc(NC(=O)c2ccc3c(c2)OCCO3)ccc1Br,-9.56% (inactive)
3,CCCCCCn1c(=O)n2n(c1=O)C[C@]1(OC(=O)NCc3ccc(OC)c(OC)c3)CN(S(=O)(=O)c3ccc(C)cc3)C[C@]1(O)C2,1.56% (inactive)
4,COc1ccc(/C=N/OCc2ccccc2C#N)c(OC)c1,-2.91% (inactive)
5,CC(NC(=O)c1ccccc1SCC(=O)N1CCCC1)c1ccccc1 (configuration not stated),0.41% (inactive)
6,CN(C(=O)CN1C(=O)CCSc2ccc(S(=O)(=O)N3CCCC3)cc21)c1ccccc1,3.08% (inactive)
7,CC(=O)c1nn(-c2cccc(Br)c2)cc1C(=O)c1cccc2ccccc12,-10.7% (inactive)
8,CCOC(=O)C1CN(S(=O)(=O)c2ccc(F)cc2)C1,-3.17% (inactive)
9,CCCCOc1ccc(NC(=O)[C@@H]2CCCN2C(=O)C2CCN(S(=O)(=O)c3ccc(C)cc3)CC2)cc1,-4.14% (inactive)
10,CCN1CCN(CC(=O)c2cc(OC)c(OC)c(OC)c2)CC1,-1.97% (inactive)
11,C=CCNC(=S)N1CCN(CCN=Cc2c(C)[nH]n(-c3ccc([N+](=O)[O-])cc3)c2=O)CC1,1.77% (inactive)
12,Cc1c(CCO)c(=O)[nH]n1C(=O)c1c(F)cccc1F,-0.98% (inactive)
13,N#CC(Cc1cc2ccccc2n1S(=O)(=O)c1ccccc1)OCc1ccccc1 (configuration not stated),-8.05% (inactive)
14,CCOc1nnc(C)c2c(C)n(-c3cccc(Cl)c3)nc12,-5.36% (inactive)
15,CCCNC(=O)CN(Cc1ccccc1F)S(=O)(=O)c1ccc(C)cc1,1.71% (inactive)
16,COC(=O)c1ccccc1NS(=O)(=O)c1ccc2[nH]c(=O)[nH]c2c1,-1.28% (inactive)
17,Nc1ccc(OCC(O)C[n+]2ccc(CCS(=O)(=O)[O-])cc2)cc1 (configuration not stated),0.26% (inactive)
18,O=C(Nc1cccc(Cl)c1)C1CCCN(c2cnccn2)C1 (configuration not stated),-0.35% (inactive)
19,Cc1ccc(Cc2c(-c3ccccc3)nc3ccc(Cl)cn23)cc1,-5.98% (inactive)

row,Compound,inhibition
1,Cc1ccccc1CSc1nnc(Cn2c(=O)sc3ccccc32)n1C,0.6% (inactive)
2,COc1ccc(C(=O)Cn2nnc(-c3ccc(N4CCOCC4)cc3)n2)cc1OC,0.4% (inactive)
3,COC(=O)CN1C(C)=Nc2ccc(Br)cc2C1c1ccccc1 (configuration not stated),0.08% (inactive)
4,COc1ccc(OC)c(NC(=O)c2cccc(S(=O)(=O)N3CCN(C(C)=O)CC3)c2)c1,-0.51% (inactive)
5,COC(=O)C(=Nc1ccccc1)/C(C(=O)C(=O)N(C)c1ccccc1)=C(\O)c1ccc(Cl)cc1,4.54% (inactive)
6,CC(NC(=O)c1ccc(S(=O)(=O)Nc2ccccc2)cc1)c1ccc(S(N)(=O)=O)cc1 (configuration not stated),1.2% (inactive)
7,COc1cc(/C=C/C(=O)N2CCc3ccccc3C2)cc(OC)c1OC,-1.38% (inactive)
8,O=C(NNc1c2ccccc2nc2ccccc12)c1cc2ccccc2cc1O,64% (active)
9,Cc1cc(=O)n2nc(N3CCCC(C(=O)NCc4cccc(Cl)c4)C3)sc2n1 (configuration not stated),-0.02% (inactive)
10,CN(C(=O)CSc1nnc(C2CC2)n1C)C1CCCc2ccccc21 (configuration not stated),1.81% (inactive)
11,Cc1cccc2[nH]c(CN(C)C(=O)C3CCC(=O)N(CCc4ccccc4)C3)nc12 (configuration not stated),1.57% (inactive)
12,COc1cc(C2C(C(=O)c3sc(C)nc3C)=C(O)C(=O)N2CCN(C)C)cc(OC)c1OC (configuration not stated),0.65% (inactive)
13,Cc1oc2cc([N+](=O)[O-])c(O)c([N+](=O)[O-])c2c1C(=O)c1ccc(Br)cc1,44% (active)
14,C/C(=N\OCC(=O)Nc1ccc(Br)cc1)c1cccs1,-7.81% (inactive)
15,O=C(O)CCCCCCCCc1cn(CN2C(=O)c3ccccc3C2=O)nn1,1.19% (inactive)
16,Cc1ccc(OC(=O)c2c(C)nn(-c3ccccc3)c2C)cc1,-9.87% (inactive)
17,O=C(CN1CCC(NC(=O)C2CC2)CC1)Nc1ccccc1[N+](=O)[O-],1.28% (inactive)
18,CCOC(=O)CN(C(=O)COc1nc(-c2ccccc2)cc(C)c1C#N)c1ccc(F)cc1,-4.62% (inactive)
19,O=C(Nc1nnc(CCN2CCCCC2)s1)c1cccc(Cl)c1,0.09% (inactive)
